Drawing on ChEMBL document CHEMBL3988442, “University of Dundee, Small-Polar-MMV Screening Library” (2021), this text covers Percent Effect for 11 compounds.

Design in all cases: scale not given: direction of the effect not stated beside the values
For experiment [1], the target named is Protein translocase subunit SecA (Escherichia coli (strain K12)) (UniProt P10408). Nature of the experiment: Assay to Identify E. coli SecA ATPase Inhibitors. It counts as functional. To be noted: 30 µM.
In experiment [2] the target is T1, Ubiquitin-activating enzyme e1, putative (Leishmania donovani (strain BPK282A1)) (UniProt E9BSI1).
T1 sequence (whole entry): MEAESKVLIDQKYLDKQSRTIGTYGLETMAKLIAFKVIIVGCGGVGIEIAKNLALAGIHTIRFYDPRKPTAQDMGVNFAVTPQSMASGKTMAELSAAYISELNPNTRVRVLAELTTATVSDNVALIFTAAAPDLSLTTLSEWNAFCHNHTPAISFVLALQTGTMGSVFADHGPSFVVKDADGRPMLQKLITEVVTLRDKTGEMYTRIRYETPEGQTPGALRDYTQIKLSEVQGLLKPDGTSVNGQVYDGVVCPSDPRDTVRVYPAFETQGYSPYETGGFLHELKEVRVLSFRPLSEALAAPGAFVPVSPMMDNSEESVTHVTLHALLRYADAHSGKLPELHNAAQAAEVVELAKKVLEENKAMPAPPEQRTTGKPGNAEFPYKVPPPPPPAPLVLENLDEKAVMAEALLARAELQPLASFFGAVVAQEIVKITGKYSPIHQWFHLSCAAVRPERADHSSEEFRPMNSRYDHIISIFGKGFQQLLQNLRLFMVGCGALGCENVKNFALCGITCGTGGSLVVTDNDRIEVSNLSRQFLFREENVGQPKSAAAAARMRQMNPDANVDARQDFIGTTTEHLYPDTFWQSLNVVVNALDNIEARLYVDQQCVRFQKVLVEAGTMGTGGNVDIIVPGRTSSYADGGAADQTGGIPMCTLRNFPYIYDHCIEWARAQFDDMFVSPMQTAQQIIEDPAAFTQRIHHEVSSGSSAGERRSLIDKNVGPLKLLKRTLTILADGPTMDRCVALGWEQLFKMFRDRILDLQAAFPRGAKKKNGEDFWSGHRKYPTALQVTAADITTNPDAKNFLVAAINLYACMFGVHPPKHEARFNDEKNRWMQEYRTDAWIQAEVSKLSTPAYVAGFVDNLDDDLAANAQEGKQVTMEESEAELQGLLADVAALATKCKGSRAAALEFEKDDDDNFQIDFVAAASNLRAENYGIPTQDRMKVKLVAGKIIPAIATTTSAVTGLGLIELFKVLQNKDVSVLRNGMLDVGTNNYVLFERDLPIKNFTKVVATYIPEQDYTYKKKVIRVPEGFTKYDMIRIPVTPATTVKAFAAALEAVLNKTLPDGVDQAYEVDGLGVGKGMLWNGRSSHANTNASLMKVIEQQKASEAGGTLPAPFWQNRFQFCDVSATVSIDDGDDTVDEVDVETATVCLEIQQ
Nature of the experiment: Leishmania donovani Ubiquitin Activating Enzyme (LdE1). The following applies: 30 µM. It counts as functional.

In experiment [3] the target is Sialic acid-binding Ig-like lectin 9 (Homo sapiens) (UniProt Q9Y336). Nature of the experiment: Hs-Siglec9 ALPHAscreen SOP 20170721. The following applies: 10 µM. Background: Alpha assays give light when donor and acceptor beads are brought close together.
The subject of the next experiment is Trypanosoma cruzi. Nature of the experiment: Trypanosoma cruzi phosphomannomutase and mannose-1-phosphate guanylyltransferase assay. The experiment is classed as functional. To be noted: 10 µM.
Experiment [4] deals with T2, Arginase-2, mitochondrial (Homo sapiens) (UniProt P78540).
T2 sequence (whole entry): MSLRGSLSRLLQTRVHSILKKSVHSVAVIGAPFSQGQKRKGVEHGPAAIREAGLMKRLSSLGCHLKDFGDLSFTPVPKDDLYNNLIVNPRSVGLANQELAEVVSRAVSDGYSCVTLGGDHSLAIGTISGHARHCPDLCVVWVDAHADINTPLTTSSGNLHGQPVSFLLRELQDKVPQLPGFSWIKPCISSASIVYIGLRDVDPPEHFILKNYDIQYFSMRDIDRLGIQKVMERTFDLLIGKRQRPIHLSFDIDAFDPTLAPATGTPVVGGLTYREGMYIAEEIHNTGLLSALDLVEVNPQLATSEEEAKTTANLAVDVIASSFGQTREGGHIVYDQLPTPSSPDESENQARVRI
Nature of the experiment: in vitro enzyme assay to detect the production of urea directly proportional to the activity of Arginase II. Also: in the data most compounds retested in dose-response had high values. The experiment is classed as functional. The following applies: 33.3 µM.

The target in experiment [5] is T3, Proteasome subunit beta (Trypanosoma cruzi) (UniProt O96673).
T3 sequence (whole entry): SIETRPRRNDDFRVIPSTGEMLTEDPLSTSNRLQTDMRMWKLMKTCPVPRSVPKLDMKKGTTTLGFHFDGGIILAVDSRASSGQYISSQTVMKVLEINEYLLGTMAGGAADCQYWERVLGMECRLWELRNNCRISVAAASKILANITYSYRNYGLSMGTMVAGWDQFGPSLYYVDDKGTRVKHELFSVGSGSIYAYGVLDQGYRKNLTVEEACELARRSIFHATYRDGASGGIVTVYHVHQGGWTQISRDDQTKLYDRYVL
Nature of the experiment: Trypanosoma cruzi proteasome chymotrypsin-like activity (TcProtChymo) assay. Also: in the data most compounds retested in dose-response had high values. It counts as functional. The following applies: 9.37 µM.

A further experiment is filed under the species Homo sapiens. Nature of the experiment: To identify inhibition of the IFN signalling (Jak-Stat) pathway via expression of an eGFP reporter gene under the control of an IFN-stimulated response element (ISRE) containing MxA promoter. The experiment is classed as functional. The following applies: 30 µM. (In general: A reporter such as luciferase makes a cellular process visible.)

Experiment [6] deals with T4, Tyrosyl-tRNA synthetase, putative (Trypanosoma cruzi (strain CL Brener)) (UniProt Q4DSP6).
T4 sequence (whole entry): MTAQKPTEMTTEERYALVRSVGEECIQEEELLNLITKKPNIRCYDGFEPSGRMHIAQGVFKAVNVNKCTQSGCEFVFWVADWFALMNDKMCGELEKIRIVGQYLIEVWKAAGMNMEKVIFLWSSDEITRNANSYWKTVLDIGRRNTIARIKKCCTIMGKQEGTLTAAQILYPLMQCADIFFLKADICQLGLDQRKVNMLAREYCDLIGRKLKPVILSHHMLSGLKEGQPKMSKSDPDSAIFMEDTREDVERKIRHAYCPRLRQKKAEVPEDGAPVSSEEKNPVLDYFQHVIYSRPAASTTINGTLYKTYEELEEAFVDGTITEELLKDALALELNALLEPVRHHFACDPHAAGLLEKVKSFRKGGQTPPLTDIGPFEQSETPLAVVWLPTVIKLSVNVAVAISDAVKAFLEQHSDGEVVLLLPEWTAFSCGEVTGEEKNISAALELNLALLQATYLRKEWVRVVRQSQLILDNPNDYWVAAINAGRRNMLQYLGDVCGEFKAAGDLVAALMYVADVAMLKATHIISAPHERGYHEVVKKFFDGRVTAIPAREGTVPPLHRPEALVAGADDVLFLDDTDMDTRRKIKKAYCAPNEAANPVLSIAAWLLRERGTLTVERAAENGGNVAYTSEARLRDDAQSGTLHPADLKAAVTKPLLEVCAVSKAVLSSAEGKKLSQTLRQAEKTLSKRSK
Nature of the experiment: Trypanosoma cruzi tyrosyl tRNA synthetase (TcYRS) _High Tyrosine SOP. Also: in the data most compounds retested in dose-response had high values. It counts as functional. The following applies: 30 µM.

Experiment [7] deals with T4, Tyrosyl-tRNA synthetase, putative (Trypanosoma cruzi (strain CL Brener)). Nature of the experiment: Trypanosoma cruzi tyrosyl tRNA synthetase (TcYRS) SOP. It counts as functional. To be noted: 30 µM.
Experiment [8] has as its target Chromo domain-containing protein 1 (Saccharomyces cerevisiae (strain ATCC 204508 / S288c) (Baker's yeast)) (UniProt P32657). Nature of the experiment: ScCHD-1 Enzyme Inhibition Assay. Also: in the data most compounds retested in dose-response had high values. It counts as functional. The following applies: 30 µM.

SMILES strings stand for the structures. For some assays here: Results with a measured potency or affinity are listed apart.

Sequence of Protein translocase subunit SecA (Escherichia coli (strain K12)) (P10408 whole entry): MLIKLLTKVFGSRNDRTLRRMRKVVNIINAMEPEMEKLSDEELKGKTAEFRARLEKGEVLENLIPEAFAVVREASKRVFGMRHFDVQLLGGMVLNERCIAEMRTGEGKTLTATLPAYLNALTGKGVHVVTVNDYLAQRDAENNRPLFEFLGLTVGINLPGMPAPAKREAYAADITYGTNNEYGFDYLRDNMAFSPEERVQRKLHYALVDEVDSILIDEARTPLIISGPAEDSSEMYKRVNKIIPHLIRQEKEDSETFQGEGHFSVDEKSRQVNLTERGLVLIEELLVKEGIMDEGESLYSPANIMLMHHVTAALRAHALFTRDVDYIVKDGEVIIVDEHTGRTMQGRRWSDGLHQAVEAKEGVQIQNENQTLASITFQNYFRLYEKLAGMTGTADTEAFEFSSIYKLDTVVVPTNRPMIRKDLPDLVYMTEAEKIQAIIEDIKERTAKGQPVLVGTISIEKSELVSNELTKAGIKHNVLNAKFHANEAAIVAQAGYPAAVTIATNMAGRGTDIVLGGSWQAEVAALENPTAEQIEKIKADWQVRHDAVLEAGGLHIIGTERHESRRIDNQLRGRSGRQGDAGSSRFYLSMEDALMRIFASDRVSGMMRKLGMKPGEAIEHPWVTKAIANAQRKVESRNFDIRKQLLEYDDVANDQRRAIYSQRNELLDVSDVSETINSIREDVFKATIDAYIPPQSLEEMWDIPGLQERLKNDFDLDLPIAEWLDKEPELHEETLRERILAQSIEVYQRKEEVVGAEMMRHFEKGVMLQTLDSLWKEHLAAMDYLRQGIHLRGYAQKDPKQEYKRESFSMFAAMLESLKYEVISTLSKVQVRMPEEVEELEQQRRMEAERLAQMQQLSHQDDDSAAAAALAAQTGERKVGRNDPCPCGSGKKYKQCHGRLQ
Sequence of Chromo domain-containing protein 1 (Saccharomyces cerevisiae (strain ATCC 204508 / S288c) (Baker's yeast)) (P32657 whole entry, the tested form may be a part): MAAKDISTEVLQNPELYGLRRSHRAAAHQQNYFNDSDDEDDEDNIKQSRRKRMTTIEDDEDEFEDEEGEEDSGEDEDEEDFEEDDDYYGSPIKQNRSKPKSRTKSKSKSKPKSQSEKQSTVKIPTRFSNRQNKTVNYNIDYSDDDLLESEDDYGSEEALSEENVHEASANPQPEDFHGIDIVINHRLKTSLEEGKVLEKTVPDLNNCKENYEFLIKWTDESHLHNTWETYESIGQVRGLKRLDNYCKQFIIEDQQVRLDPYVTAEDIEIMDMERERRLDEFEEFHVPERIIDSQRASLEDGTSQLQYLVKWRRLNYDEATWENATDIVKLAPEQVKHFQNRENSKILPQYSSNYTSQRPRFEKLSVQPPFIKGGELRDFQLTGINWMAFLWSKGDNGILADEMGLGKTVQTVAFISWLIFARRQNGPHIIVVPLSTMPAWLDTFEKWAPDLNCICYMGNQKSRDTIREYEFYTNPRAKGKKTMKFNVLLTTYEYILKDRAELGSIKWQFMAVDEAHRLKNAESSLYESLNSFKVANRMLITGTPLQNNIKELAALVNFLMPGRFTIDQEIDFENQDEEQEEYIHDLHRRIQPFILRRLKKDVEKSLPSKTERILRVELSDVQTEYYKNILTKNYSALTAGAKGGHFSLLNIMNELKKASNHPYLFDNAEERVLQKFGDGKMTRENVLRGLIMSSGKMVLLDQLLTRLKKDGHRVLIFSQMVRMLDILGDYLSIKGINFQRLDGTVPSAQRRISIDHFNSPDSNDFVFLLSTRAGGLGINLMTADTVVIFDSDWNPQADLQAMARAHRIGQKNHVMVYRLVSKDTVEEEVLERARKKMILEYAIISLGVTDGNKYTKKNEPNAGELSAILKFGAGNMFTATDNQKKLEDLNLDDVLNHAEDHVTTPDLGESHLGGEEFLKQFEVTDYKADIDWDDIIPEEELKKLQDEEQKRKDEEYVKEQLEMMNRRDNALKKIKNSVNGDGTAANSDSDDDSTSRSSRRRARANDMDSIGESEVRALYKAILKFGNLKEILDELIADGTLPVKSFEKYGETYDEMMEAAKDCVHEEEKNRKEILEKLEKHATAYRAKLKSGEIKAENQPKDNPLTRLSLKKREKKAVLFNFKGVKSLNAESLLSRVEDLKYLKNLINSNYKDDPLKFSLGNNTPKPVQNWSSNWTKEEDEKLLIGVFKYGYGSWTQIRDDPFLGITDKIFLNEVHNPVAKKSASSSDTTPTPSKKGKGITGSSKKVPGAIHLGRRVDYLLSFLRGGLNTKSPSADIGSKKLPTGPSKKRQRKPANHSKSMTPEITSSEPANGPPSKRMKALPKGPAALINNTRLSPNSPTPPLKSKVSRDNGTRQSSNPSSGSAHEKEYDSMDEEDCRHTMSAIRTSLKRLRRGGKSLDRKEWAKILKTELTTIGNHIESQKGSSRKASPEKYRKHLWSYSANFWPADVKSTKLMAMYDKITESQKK
Sequence of Sialic acid-binding Ig-like lectin 9 (Homo sapiens) (Q9Y336 whole entry): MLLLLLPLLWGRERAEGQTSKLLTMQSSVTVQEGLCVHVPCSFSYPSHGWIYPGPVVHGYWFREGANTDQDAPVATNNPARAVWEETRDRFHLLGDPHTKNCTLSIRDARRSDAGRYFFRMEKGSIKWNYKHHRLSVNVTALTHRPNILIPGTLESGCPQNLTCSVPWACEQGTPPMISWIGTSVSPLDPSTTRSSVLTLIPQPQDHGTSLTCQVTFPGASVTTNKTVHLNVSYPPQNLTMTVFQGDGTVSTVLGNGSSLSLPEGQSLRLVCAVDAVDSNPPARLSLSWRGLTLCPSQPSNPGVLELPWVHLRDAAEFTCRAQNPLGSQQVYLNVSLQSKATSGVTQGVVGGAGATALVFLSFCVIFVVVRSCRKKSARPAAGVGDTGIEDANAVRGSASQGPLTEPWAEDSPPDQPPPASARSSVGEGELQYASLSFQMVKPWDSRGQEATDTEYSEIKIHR

As for `CCOc1ccccc1C(=O)N1CCCC1c1ncc2c(n1)CCNC2` (stereo not given), the Percent Effect is -5.15% in experiment [1]; 4% in experiment [2]; -1.2% in experiment [3]; -5.72% in the experiment with Trypanosoma cruzi; -4.42% in [4]; 7.06% in [5]. Moreover, the Percent Effect in the experiment listed under Homo sapiens is 10.5%; in [6], -6.35%; in experiment [7], -2.5%; in experiment [8], -31.8%.
On to `O=C(NCc1cc[nH]n1)N(CCCO)C1CCc2ccccc21` (stereo not given), for which the Percent Effect in experiment [1] is -1.28%; in [2] it was 8%; in [3], -0.45%; in the experiment on Trypanosoma cruzi, 0%; in [4], -1.77%; in [5], 2.29%. Moreover, the Percent Effect in the experiment listed under Homo sapiens was 1.81%; in experiment [6] it was 3.68%; in experiment [7], 2.56%; in experiment [8] it was -7.56%.
Consider `Cc1cccc(C(=O)N2C[C@@H](OCc3cccnc3)[C@H]3OCCC[C@@H]32)n1`, for which the Percent Effect in experiment [1] was -3.43%; in experiment [2] it was 11.7%; in [3], -6.23%; in the experiment with Trypanosoma cruzi, 4.77%; in [4], -4.45%; in experiment [5] it was 21.6%. Further, the Percent Effect in the experiment listed under Homo sapiens worked out at 5.3%; in [6], 8.95%; in experiment [7], 7.69%; in experiment [8], 112%.
For the compound `Cc1nc(-c2cccc(C(=O)O)c2)cc(C2CCN(C(C)C)C2)n1` (stereo not given), the Percent Effect in experiment [1] is -2.85%; in experiment [2], 6.67%; in experiment [3], 1.03%; in the experiment with Trypanosoma cruzi, -1.18%; in experiment [4], 4.87%; in [5] it was 9.69%. In addition, the Percent Effect in the experiment listed under Homo sapiens was 1.3%; in [6] it was 6.35%; in [7], 17.5%; in experiment [8] it was -15.1%.
Take `CCn1ncnc1C1CC(=O)NCc2nc3ccccn3c21` (stereo not given): the Percent Effect in experiment [1] was -7.68%; in experiment [2], 10.8%; in [3], 16.9%; in the experiment on Trypanosoma cruzi it was 6.11%; in experiment [4] it was 10.8%; in experiment [5], 4.62%. The Percent Effect in the experiment filed under Homo sapiens was found to be 14.8%; in [6], 5.85%; in experiment [7] it was 9.76%; in [8], 84%.
Turning to `Cc1nc(COC[C@@H]2CCC[C@@]23CNCCO3)cs1`, the Percent Effect in experiment [1] is -4.17%; in [2] it was 6.49%; in experiment [3], -6%; with Trypanosoma cruzi it was -4.19%; in experiment [4] it was 4.05%; in experiment [5], 13%. Moreover, the Percent Effect in the experiment filed under Homo sapiens was 8.21%; in experiment [6], 6.84%; in [7] it was 2.56%; in experiment [8], -5.3%.
For the compound `Cc1nc(CN2CCN(Cc3ccoc3)Cc3cccnc32)cs1`, the Percent Effect in experiment [1] is -1.42%; in [2], -1.3%; in [3], -2.07%; in the experiment on Trypanosoma cruzi, -2.82%; in experiment [4], -4.45%; in experiment [5], 12.3%. Also, the Percent Effect in the experiment filed under Homo sapiens was 10.4%; in [6] it was 1.58%; in experiment [7] it was -5.13%; in [8], 1.4%.
`CN1CC(c2ccccc2)CC12CCN(C(=O)c1ccc(F)cc1)CC2` (stereo not given): the Percent Effect is -9.69% in [1]; 0% in [2]; 9.54% in experiment [3]; -2.04% with Trypanosoma cruzi; 2.45% in experiment [4]; 6.34% in experiment [5]. Also, the Percent Effect in the experiment listed under Homo sapiens is 16.1%; in experiment [6], 0.532%; in [7], 2.44%; in experiment [8], -1.53%.
Take `CCc1nc(C2CCCN2C(=O)c2cc(C3CC3)[nH]n2)no1` (stereo not given): the Percent Effect is -3.71% in experiment [1]; 5.33% in experiment [2]; -4.76% in [3]; -5.02% in the experiment on Trypanosoma cruzi; 1.77% in [4]; -1.44% in experiment [5]. The Percent Effect is 12.6% in the experiment filed under Homo sapiens, 3.68% in experiment [6], 5.13% in experiment [7] and -6.15% in [8].
On to `CC(=O)N1CCc2c(nc(-c3ccccn3)nc2N(C)CC(O)CO)C1` (stereo not given), for which the Percent Effect in [1] was -7.71%; in [2], 8.11%; in [3] it was 3.94%; with Trypanosoma cruzi, 2.62%; in experiment [4] it was 5.25%; in [5] it was 3.94%. Further, the Percent Effect in the experiment listed under Homo sapiens is -12.5%; in [6] it was 14.4%; in experiment [7], 21.9%; in experiment [8], -1.31%.
Consider `O=C(c1cc(C2CC2)on1)N1CC[C@]2(C[C@H](Oc3cccnc3)CO2)C1`, for which the Percent Effect in [1] is -7.12%; in experiment [2] it was 1.3%; in experiment [3], -0.278%; in the experiment on Trypanosoma cruzi it was 6.52%; in experiment [4] it was -12.2%; in [5], 6.27%. For the same compound, the Percent Effect is -3.24% in the experiment filed under Homo sapiens, 1.58% in [6], 5.13% in experiment [7] and 0.522% in experiment [8].
